IL-1B inflam inh: qHTS for Inhibitors of Inflammasome Signaling: IL-1-beta AlphaLISA Primary Screen. THP-1 LPS/ATP IL-1B secretion, AlphaLISA, 16 h; hits give low values. activity change, % at 57.5 µM. 360,000 tested, 4.7% active; in the data active = activity change below about -50%; inconclusive = mostly about -30% to -49%
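Secreted IL-1B measured by AlphaLISA bead assay after 16 h compound exposure of THP-1 cells; compounds (final up to 57.5 uM) added 1 h before LPS (250 ng/mL) and ATP (1.25 mM) stimulation; lower signal means less secretion.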
Gal4-VP16 FLuc: VP16 counterscreen qHTS for inhibitors of ROR gamma transcriptional activity. Drosophila S2 Gal4-VP16 UAS-luciferase, luminescence, 20 h. AID 2546, 2010. 310,000 tested, 3.5% active. Potency, µM (highest dose often 53.6 µM), without a hit: at the highest dose activity, negative = inhibition, actives largely listed as inhibitors;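 note: Gal4-VP16 expression switched on by copper sulfate through the metallothionein promoter; potency is the fitted concentration of half-maximal effect; nearly all actives have a fitted effect of over 50% in size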
TDP1 cell noCPT: qHTS for Inhibitors of human tyrosyl-DNA phosphodiesterase 1 (TDP1): qHTS in cells in absence of CPT | DT40 Tdp1-/- hTDP1 cells, no CPT, ATP luminescence, 48 h | Potency, µM (highest dose often 46.2 µM), for the others: at the top dose activity change, negative = growth inhibition, usual class: inhibitors | 420,000 tested, 15% active | AID 686978, 2013; note: potency is the fitted concentration of half-maximal effect; nearly all actives have a fitted effect of over 55% in size
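Camptothecin absent (DMSO only). Human TDP1-complemented DT40 knockout cells, 400 cells/well, 37 °C for minimum 48 hr; ATP measured via CellTiter-Glo, 30 min dark incubation, luminescence.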
DT40 TDP1 CPT: qHTS for Inhibitors of human tyrosyl-DNA phosphodiesterase 1 (TDP1): qHTS in cells in presence of CPT. chicken DT40 Tdp1-/-;hTDP1 cells + 20 nM CPT, ATP luminescence, 48 h. Potency, µM (highest dose often 46.2 µM), for the others: top-dose activity change, negative = growth inhibition, usual class: inhibitors. 420,000 tested, 12% active; note: potency is the fitted concentration of half-maximal effect; nearly all actives have a fitted effect of over 55% in size
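Chicken DT40 Tdp1-/- cells complemented with human TDP1, 400 cells/well, exposed to compounds plus 20 nM camptothecin for at least 48 h at 37 C; viability read as ATP content by CellTiter-Glo luminescence.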
ELG1 repair inh: qHTS screen for small molecules that inhibit ELG1-dependent DNA repair in human embryonic kidney (HEK293T) cells expressing luciferase-tagged ELG1. 330,000 tested, 2.3% active. HEK293T ELG1-luciferase reporter, luminescence, 16 h; DNA damage induced by 5-fluorouridine. Potency, µM (doses to about 46.1 µM), without a hit: top-dose activity change, negative = inhibition, actives largely listed as inhibitors; note: potency is the fitted concentration of half-maximal effect; nearly all actives have a fitted effect of over 55% in size
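Luminescence from the luciferase reporter, measured 30 min after ONE-Glo reagent at room temperature, was the read-out. Beforehand, 2,000 cells per well were exposed for 16 hr at 37 °C to 5-fluorouridine together with compound or vehicle.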
RORg inh: qHTS for inhibitors of ROR gamma transcriptional activity. Nuclear receptor ROR-gamma (Mus musculus), P51450. Drosophila S2 Gal4-RORgamma UAS-luciferase reporter, 20 h. Potency, µM (series often up to 53.6 µM), inactives show top-dose activity change, negative = inhibition, hits mostly inhibitors. 310,000 tested, 5.4% active. AID 2551, 2010; note: potency is the fitted concentration of half-maximal effect; nearly all actives have a fitted effect of over 60% in size
Target sequence (P51450 whole entry, looked up, the tested form may be a part): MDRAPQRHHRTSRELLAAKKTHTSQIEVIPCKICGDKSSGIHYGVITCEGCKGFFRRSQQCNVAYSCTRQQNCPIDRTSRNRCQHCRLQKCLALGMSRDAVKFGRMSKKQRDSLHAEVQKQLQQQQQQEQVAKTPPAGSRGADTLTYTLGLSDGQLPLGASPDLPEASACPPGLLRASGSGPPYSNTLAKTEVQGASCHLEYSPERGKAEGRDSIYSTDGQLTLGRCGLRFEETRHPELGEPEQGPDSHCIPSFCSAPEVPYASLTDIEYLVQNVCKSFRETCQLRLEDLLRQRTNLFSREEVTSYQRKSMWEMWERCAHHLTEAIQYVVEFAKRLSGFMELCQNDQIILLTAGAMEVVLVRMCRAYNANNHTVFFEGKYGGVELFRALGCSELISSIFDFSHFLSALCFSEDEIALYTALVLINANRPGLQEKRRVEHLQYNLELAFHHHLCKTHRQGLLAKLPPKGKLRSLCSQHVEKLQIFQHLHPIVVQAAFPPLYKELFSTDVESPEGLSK
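Stably transfected Drosophila Schneider cells are the test system, with ROR gamma fused to Gal4 and luciferase under UAS control; luminescence is read after 20 hr of 700 uM copper sulfate induction at ambient temperature.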
The depositor's hits bear a star; ? = inconclusive; / = no result shown; [ ] = remark or other dose. Only some compounds are listed: those with a hit (about 21% of all), similar ones and a draw of the others. Unless noted, calls come from the whole dose curve; as a rule, active = well fitted curve in the direction sought with a large enough effect; inconclusive = small, poorly fitted or top-dose-only effect, or another doubt; inactive = no such curve, though single readings can be large; an effect the other way counts as inactive or inconclusive. % is set by controls: 0 for no effect and ±100 for the full control effect.

SMILES | IL-1B inflam inh | Gal4-VP16 FLuc | TDP1 cell noCPT | DT40 TDP1 CPT | ELG1 repair inh | RORg inh
Cc1ccccc1-c1cc2nc(NCc3cccnc3)n(C)c(=O)c2s1 | -14 | / | ? | ? | / | /
O=C(CN1CCN(Cc2ccc(Cl)cc2)C1=O)NCCCN1CCN(c2ccc(F)cc2)CC1 | -70* | ? | 10µM* | 8.9µM* | ? | ?
CC(C)c1ccc(NC(=S)NCCc2c[nH]c3ccccc23)cc1 | -53* | ? | 26µM* | ? | -21% | 10µM*
Cc1cccc(C(=O)N(Cc2nc3ccccc3c(=O)[nH]2)C2CCCCC2)c1 | 0 | -6% | ? | ? | 6% | ?
O=C(Nc1ccc(Br)cc1)Nc1ccccc1Cl | ? | -15% | 10µM* | 15µM* | ? | 17%
Cc1c(C(=O)N2CCOCC2)c(S(=O)(=O)Nc2ccc(OC(F)(F)F)cc2)c(C)n1C | 0 | -15% | -24% | ? | 14% | 26%
COc1ccc(N(Cc2ccccc2)C(=O)c2nc(SC)ncc2Cl)cc1 | / | / | 5.2µM* | 10µM* | / | /
CCNC(=O)N1c2ccc(OCC)cc2C(C)=CC1(C)C | -12 | -3% | 18µM* | ? | 17% | 2%
CCCCOc1ccc(S(=O)(=O)Nc2cc(OC)ccc2OC)cc1 | -75* | ? | 16µM* | ? | / | 43%
COc1ccc(OC)c(S(=O)(=O)NCC(c2ccco2)N2CCc3ccccc3C2)c1 (stereo not drawn) | 6 | / | ? | ? | ? | /
Cc1cc(C)nc(N2CCC(C(=O)NCCc3ccc(F)cc3)CC2)n1 | 42 | -6% | 9.2µM* | 16µM* | 8% | ?
Cc1ccc(NC(=O)COc2ccc(CCO)cc2-n2nc3ccccc3n2)cc1C | -6 | -27% | 12µM* | ? | 18µM* | 0%
CCSc1nc2sc3c(c2c(=O)n1-c1ccc(OC)cc1)CCN(C)C3 | -17 | 5% | 16µM* | ? | -23% | 15%
COc1ccccc1NC(=S)Nc1cccc2cnccc12 | 12 | -6% | 23µM* | 26µM* | ? | ?
S=C(Nc1ccc(CN2CCCCC2)cc1)Nc1cccc(Cl)c1Cl | -12 | 2% | 18µM* | ? | ? | -26%
CCOC(=O)Cc1ccc(NC(=O)N2CCC(CN3CCC(C)CC3)CC2)cc1 | / | / | -1% | 3% | / | /
COc1ccc(-n2nc3c(c2NC(=O)c2ccc(S(=O)(=O)N4CCOCC4)cc2)CS(=O)C3)cc1 (stereo not drawn) | 1 | -11% | 3% | 2% | 10% | -2%
O=C(Nc1ccc2oc(-c3ccc(Cl)c(Cl)c3)nc2c1)c1ncn[nH]1 | 10 | -13% | 5.2µM* | 5.2µM* | ? | 0%
C#CCN(C[C@H]1[C@H](OC(=O)NC2CC2)[C@H](OC(=O)NC2CC2)C[C@H]2C(=O)N(c3ccccc3)C(=O)[C@@H]12)S(=O)(=O)c1ccc(C)cc1 | 11 | / | -12% | -14% | / | /
CCN(c1ccccc1)S(=O)(=O)c1nnc(NC(=O)C(C)C)s1 | -16 | 5% | -12% | -13% | 9% | 3%
COc1ccc(CNC(=O)Nc2cccc(C(F)(F)F)c2)cc1OC | 3 | -13% | 9.2µM* | ? | ? | 11%
Cc1ccccc1-c1cc2nc(NCCOc3ccccc3Cl)n(C)c(=O)c2s1 | -12 | / | ? | ? | / | /
COc1ccc(CC(=O)OCC(=O)Nc2ccc(Cl)cc2C)cc1 | -12 | / | -1% | -7% | 10% | /
COc1ccc(N2C(=O)CS/C2=N\C(=S)Nc2ccccc2)cc1 | 31 | -4% | 5.8µM* | 6.5µM* | 8% | -37%
CC(C)n1c(C(O)c2ccc3c(c2)OCO3)nc2ccccc21 (stereo not drawn) | 0 | ? | ? | -29% | -10% | ?

Bioassay records from PubChem BioAssay.
